Hit rate of the full screen: of about 76,000 compounds, about 1,900 (2.5%) were called active. Where a call stands in place of a potency, no number is given. Inconclusive results (about 5%) are left out. The sample holds actives, similar compounds and a random draw of the others, so the mix is not that of the screen. The call rests on the fitted dose curve; in most records, active means well fitted inhibition curve with a large enough effect; inconclusive means small, poorly fitted or top-dose-only effect; inactive means flat fitted curve, though single readings scatter.

Chain of Luciferin 4-monooxygenase (Photinus pyralis) (P08659 whole entry, looked up): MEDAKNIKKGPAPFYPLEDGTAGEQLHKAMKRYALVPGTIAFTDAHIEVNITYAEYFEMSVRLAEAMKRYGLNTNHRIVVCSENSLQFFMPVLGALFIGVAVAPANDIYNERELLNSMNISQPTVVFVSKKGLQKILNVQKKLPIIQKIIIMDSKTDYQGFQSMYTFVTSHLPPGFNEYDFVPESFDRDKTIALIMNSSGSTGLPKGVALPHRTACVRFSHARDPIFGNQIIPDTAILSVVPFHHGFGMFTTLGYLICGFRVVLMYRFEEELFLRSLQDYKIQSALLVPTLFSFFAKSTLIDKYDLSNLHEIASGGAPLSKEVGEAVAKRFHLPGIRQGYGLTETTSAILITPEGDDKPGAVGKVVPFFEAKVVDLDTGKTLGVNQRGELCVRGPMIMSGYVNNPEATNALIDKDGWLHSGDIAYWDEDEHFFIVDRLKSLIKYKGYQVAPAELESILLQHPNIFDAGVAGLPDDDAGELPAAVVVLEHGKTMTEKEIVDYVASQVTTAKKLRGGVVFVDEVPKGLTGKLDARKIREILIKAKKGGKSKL

This test has as its target Luciferin 4-monooxygenase (Photinus pyralis) (UniProt P08659). Briefly: Firefly luciferase inhibition profiling of diverse chemical library using quantitative high-throughput screening. Further: nearly all actives have a fitted effect of over 65% in size. To be noted: purified P. pyralis luciferase, luminescence, biochemical; series mostly up to 172 µM. The text has this:
Firefly (Photinus pyralis) luciferase is one of the most commonly used transcriptional reporters for a number of reasons. It is considered one of the more dynamically responsive reporters - that is, responsive to changes in reporter transcription - as it requires no post-translational modifications and is enzymatically active directly after protein synthesis (Wood, 1998). Additionally, the half-life of the luciferase protein is short relative to other reporter-gene products (Wood, 1995). Whereas reporters with long half-lives potentially allow for increased signal due to accumulation of reporter-gene product, once accumulated in the cell, dynamic changes in reporter-gene expression may be difficult to detect(Fan and Wood, 2007; Almond et al., 2004). It has been shown that wild-type P. pyralis luciferase has a half-life of approximately four hours in mammalian cells (Thompson et al., 1991). Firefly luciferase reporter-gene assays are also generally considered one of the most sensitive assay types (Wood, 1995; Wood, 1998). Although light produced in a bioluminescence reaction is of lower intensity than that produced during fluorescence emission, this is offset by little to no background light inherent to luminescent assays. Thus the luciferase reporter can be expressed at much lower levels than fluorescent proteins while still providing robust signal. However, it was initially observed, in 1991, by Thompson et al., that compounds that resemble the substrates of firefly luciferase (FLuc) can act as competitive inhibitors of the enzyme, and that these compounds, upon interaction with luciferase in the cell, can actually stabilize the protein and increase its half-life. Accumulated intracellular FLuc protein can be measured as an increase in luminescence signal, upon addition of detection reagents (which contain high concentrations of FLuc substrates) commonly used in high-throughput screening. In cell-based reporter gene assays that use FLuc as the reporter gene to quantitate the potential influence of a given compound against the target biology, this apparent increase in luminescence can mistakenly be interpreted as identification of a compound that is active against the target of interest. FLuc inhibitory compounds that stabilize the FLuc protein will give an identical read-out, making it difficult to distinguish compounds that are active against the target from those active against FLuc. In summary, the results generated here constitutes a valuable resource for the scientific community and provides insight on identifying compounds with inhibitory activity for the commonly-used reporter, firefly luciferase. References: -Almond, B., Zdanovsky, A., Zdanovskaia, M., Ma, D., Stecha, P., Paguio, A., Garvin, D., and Wood, K. (2004). Introducing the Rapid Response Reporter Vectors. Promega Notes 87, 18-22. -Fan, F., and Wood, K.V. (2007). Bioluminescent assays for high-throughput screening. Assay Drug Dev Technol 5, 127-136. -Thompson, J.F., Hayes, L.S., and Lloyd, D.B. (1991). Modulation of firefly luciferase stability and impact on studies of gene regulation. Gene 103, 171-177. -Wood, K.V. (1998). The chemistry of bioluminescent reporter assays. Promega Notes 65, 14-20. -Wood, K.V. (1995). Marker proteins for gene expression. Curr Opin Biotechnol 6, 50-58.
Reagents: 50mM Tris acetate, pH 7.5; 10mM Mg acetate; 10uM D-luciferin (Sigma #L9504); 10uM ATP; 0.01% Tween-20; 0.05% BSA; 10nM P. pyralis luciferase (Sigma #L9506) Control compounds used were two known firefly luciferase inhibitors (compounds (2) and (5) in Auld et al., 2010), and DMSO. Assay Summary: Three microliters containing firefly luciferase substrates in buffer (final concentrations: 50mM Tris acetate, pH 7.5, 10mM Mg acetate, 0.01% Tween-20, 0.05% BSA, 10uM D-luciferin, and 10uM ATP) are dispensed into each well of a Greiner white, solid-bottom 1536-well format plate using a flying reagent dispenser (FRD). […]
As for `COc1cccc(Nc2cc3c(cn2)CN(C)CCN3C)c1`, the Potency was 39.8 µM (active).
With `COc1cc2c(cc1OCc1ccncc1)NC(=O)C21CCN(c2ncc(F)cn2)CC1` the entry was “inactive”.
Then `C#C[C@H]1CN2CC[C@H]1C[C@@H]2COC(=O)Nc1cc(OC)cc(OC)c1`, with “inactive”; and `Cc1ccc(C(=O)N2[C@H]3CC[C@@H]2c2cnc(-c4ccccc4)nc2C3)c(C)c1`, with 20 µM (active).
Then `COc1ccc(C(=O)N2[C@H]3CC[C@@H]2c2cnc(-c4ccccc4)nc2C3)c(OC)c1`, with “inactive”.
For the molecule `Cc1ccc(C(=O)NC[C@H]2C[C@@H]3CCN2C[C@@H]3c2cc(-c3ccco3)nc(C)n2)cc1`, the Potency entry was “inactive”.
As to `O=C(Nc1ccccc1)N1C[C@@H]2C[C@H](C1)c1c(-c3ccc(Cl)cc3)ccc(=O)n1C2`, the Potency result is “inactive”.
With `C=CCN(C)C[C@H]1CN2CC[C@H]1C[C@@H]2CNC(=O)Nc1cccc(SC)c1` the entry was “inactive”; with `Cc1cccc(C(=O)N2[C@H]3CC[C@@H]2c2cnc(-c4ccccc4)nc2C3)c1`, “inactive”.
Then `COc1ccc(C(=O)NC[C@H]2C[C@@H]3CCN2C[C@@H]3c2cc(-c3ccccc3)nn2C)cc1`, with “inactive”.

Source of the values: PubChem BioAssay AID1347043 (National Center for Advancing Translational Sciences (NCATS), 2019).
